Assay results from the supplement of paper PMC11732987, “Enantioselective OTUD7B fragment discovery through chemoproteomics screening and high-throughput optimisation” (Communications Chemistry, 2025).

What was measured:
Assay in all cases: log2 ratio of Biotin-Ahx-Ub-VS probe labelling (fragment/DMSO); higher = less target engagement (more negative = stronger competition), active = hit call of the paper (q ≤ 0.05, log2 ratio ≤ -1)
Details in all cases: compound concentration: 200 uM; treatment time: 3 h
[1] = molecular target: T1, USP42 (UniProt Q9H9J4)
T1 sequence (whole entry): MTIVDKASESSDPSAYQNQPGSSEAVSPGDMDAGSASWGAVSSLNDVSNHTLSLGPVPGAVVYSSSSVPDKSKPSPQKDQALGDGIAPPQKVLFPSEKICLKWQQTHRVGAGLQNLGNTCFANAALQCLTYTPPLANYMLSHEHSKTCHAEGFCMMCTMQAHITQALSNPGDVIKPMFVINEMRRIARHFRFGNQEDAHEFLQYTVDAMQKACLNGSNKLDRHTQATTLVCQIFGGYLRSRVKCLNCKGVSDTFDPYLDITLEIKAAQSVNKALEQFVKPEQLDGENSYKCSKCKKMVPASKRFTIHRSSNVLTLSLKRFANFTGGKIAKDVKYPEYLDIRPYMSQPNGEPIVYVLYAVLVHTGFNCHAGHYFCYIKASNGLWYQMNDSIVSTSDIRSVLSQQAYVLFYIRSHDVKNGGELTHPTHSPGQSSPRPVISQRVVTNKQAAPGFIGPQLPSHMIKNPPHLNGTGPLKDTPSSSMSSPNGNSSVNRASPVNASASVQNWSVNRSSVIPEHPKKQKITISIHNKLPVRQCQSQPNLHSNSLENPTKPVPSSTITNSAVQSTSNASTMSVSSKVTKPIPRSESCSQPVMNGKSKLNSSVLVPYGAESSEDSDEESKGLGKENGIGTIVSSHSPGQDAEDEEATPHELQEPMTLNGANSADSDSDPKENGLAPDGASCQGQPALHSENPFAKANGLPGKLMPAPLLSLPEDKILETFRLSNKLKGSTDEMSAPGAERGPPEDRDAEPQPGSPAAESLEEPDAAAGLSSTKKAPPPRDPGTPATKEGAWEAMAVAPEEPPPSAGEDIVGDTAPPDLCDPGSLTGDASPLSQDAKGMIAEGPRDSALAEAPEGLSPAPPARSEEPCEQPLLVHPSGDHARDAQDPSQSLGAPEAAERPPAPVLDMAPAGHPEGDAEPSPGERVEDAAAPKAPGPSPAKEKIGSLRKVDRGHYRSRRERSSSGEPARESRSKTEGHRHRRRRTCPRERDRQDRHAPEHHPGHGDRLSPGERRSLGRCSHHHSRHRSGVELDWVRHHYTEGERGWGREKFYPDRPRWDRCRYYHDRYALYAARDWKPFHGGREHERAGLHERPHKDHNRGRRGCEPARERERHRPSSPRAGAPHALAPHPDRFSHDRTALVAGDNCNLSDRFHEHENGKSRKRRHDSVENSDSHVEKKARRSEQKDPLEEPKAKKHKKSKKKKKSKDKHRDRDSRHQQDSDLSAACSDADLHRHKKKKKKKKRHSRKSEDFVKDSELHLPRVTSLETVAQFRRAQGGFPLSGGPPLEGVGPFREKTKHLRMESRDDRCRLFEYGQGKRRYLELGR
Procedure, shortened: (§1)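 Labelled DUBs from HEK293T lysate were NeutrAvidin-enriched, digested with LysC and trypsin, and run by diaPASEF LC-MS/MS. Before that, each 495 µg sample in Tris/CHAPS/IGEPAL buffer with protease inhibitors was treated in triplicate with fragment at 200 µM or vehicle for 3 h, then with Biotin-Ahx-Ub-VS at 0.5 µM final for 1 h. Values are average log2 ratios of fragment over vehicle by unpaired t-test, based on global-median-normalised Spectronaut label-free quantities from proteins with ≥2 unique peptides.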

[2] = molecular target: USP46 (UniProt P62068)
USP46, sequence (P62068 whole entry): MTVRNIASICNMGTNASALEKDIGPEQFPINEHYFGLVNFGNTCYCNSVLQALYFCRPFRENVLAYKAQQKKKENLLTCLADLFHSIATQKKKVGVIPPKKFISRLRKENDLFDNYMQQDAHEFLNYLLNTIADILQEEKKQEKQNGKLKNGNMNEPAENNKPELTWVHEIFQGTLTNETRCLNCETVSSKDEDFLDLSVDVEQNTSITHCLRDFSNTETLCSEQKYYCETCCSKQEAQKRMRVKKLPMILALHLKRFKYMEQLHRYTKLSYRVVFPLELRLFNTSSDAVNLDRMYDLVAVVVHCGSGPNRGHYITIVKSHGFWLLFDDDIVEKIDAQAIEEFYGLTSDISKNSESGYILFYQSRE
Procedure, shortened: as §1

[3] = molecular target: T2, USP47 (UniProt Q96K76)
T2 sequence (whole entry): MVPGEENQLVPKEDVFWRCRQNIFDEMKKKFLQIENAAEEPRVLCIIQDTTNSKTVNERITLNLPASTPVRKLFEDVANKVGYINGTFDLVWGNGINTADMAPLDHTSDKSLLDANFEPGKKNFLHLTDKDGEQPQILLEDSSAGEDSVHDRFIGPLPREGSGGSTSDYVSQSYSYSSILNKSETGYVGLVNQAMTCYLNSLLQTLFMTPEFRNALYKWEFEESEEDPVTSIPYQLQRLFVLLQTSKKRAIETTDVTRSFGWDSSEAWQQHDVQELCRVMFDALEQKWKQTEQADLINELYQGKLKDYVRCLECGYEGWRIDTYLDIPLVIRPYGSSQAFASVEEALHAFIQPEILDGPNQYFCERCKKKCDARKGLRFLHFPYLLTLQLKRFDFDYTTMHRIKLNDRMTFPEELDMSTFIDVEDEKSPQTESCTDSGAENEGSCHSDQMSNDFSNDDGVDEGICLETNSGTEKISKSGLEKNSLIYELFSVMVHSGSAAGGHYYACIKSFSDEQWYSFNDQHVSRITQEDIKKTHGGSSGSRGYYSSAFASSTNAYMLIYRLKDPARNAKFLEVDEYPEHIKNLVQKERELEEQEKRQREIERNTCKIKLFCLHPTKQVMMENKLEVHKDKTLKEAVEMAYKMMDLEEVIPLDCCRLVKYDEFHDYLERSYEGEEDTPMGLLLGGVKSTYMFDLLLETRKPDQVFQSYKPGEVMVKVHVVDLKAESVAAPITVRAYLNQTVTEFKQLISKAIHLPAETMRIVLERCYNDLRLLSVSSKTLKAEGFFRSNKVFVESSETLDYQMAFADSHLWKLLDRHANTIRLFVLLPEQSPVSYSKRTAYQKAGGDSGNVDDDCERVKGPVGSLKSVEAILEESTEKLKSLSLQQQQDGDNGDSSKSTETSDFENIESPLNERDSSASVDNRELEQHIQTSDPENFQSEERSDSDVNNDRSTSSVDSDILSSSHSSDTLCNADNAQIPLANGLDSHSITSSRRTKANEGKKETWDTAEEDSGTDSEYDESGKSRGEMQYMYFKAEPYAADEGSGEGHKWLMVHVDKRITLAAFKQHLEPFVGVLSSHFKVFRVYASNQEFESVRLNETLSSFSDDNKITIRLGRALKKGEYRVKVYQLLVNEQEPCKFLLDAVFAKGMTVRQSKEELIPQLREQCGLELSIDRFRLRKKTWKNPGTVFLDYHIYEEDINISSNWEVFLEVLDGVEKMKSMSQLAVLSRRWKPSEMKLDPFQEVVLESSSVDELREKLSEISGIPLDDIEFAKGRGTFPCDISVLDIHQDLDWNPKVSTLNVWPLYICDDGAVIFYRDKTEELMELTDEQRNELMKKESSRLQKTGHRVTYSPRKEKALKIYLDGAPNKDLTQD
Procedure, shortened: as §1

[4] = molecular target: T3, USP48 (UniProt Q86UV5)
T3 sequence (whole entry): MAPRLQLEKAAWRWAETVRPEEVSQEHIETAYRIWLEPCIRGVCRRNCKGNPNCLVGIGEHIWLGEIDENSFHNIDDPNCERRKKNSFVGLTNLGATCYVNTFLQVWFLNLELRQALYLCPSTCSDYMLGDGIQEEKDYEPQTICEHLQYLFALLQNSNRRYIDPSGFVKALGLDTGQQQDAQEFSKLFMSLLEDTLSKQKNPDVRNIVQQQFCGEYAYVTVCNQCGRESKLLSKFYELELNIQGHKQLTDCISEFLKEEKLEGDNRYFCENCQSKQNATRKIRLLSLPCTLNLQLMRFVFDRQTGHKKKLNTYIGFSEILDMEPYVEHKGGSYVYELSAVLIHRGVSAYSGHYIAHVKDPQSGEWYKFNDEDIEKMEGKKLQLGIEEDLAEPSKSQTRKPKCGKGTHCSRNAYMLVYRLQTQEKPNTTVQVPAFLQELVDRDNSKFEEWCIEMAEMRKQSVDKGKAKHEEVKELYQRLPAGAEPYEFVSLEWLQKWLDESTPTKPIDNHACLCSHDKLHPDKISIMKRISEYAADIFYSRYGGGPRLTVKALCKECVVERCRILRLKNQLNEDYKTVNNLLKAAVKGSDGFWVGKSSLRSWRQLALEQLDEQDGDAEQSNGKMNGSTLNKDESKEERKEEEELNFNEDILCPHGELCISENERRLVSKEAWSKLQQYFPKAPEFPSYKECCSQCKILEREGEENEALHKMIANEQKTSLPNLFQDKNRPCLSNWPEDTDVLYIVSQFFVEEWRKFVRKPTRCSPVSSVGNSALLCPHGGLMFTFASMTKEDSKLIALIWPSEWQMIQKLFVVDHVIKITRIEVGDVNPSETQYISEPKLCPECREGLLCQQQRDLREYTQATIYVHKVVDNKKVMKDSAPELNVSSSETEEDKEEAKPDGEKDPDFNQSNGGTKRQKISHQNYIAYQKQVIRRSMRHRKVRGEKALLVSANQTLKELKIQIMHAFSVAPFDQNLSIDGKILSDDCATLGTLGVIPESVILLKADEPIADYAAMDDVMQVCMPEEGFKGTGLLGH
Procedure, shortened: as §1

[5] = molecular target: T4, USP5 (UniProt P45974)
T4 sequence (whole entry): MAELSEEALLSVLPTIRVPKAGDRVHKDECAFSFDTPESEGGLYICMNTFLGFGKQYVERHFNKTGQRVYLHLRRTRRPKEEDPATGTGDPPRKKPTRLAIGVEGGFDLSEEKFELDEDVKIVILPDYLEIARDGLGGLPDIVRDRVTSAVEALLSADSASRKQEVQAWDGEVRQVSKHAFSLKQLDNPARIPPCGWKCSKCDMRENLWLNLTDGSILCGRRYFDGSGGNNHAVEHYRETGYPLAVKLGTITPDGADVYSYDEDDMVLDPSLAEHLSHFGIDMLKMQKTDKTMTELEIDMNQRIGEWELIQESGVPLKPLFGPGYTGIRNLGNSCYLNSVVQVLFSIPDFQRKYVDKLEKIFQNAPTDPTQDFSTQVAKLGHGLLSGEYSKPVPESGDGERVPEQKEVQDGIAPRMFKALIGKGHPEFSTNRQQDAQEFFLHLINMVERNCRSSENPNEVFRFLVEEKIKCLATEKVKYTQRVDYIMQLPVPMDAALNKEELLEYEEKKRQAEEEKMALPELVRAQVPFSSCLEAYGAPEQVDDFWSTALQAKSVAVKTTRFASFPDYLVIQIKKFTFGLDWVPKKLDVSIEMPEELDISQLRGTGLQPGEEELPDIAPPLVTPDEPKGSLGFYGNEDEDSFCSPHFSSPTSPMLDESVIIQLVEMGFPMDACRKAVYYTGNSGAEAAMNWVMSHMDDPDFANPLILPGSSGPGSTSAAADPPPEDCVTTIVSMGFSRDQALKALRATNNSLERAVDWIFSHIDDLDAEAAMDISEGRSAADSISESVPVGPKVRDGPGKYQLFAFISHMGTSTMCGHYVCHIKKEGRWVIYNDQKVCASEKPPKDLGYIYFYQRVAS
Procedure, shortened: as §1

[6] = molecular target: USP54 (UniProt Q70EL1)
USP54, sequence (Q70EL1 whole entry): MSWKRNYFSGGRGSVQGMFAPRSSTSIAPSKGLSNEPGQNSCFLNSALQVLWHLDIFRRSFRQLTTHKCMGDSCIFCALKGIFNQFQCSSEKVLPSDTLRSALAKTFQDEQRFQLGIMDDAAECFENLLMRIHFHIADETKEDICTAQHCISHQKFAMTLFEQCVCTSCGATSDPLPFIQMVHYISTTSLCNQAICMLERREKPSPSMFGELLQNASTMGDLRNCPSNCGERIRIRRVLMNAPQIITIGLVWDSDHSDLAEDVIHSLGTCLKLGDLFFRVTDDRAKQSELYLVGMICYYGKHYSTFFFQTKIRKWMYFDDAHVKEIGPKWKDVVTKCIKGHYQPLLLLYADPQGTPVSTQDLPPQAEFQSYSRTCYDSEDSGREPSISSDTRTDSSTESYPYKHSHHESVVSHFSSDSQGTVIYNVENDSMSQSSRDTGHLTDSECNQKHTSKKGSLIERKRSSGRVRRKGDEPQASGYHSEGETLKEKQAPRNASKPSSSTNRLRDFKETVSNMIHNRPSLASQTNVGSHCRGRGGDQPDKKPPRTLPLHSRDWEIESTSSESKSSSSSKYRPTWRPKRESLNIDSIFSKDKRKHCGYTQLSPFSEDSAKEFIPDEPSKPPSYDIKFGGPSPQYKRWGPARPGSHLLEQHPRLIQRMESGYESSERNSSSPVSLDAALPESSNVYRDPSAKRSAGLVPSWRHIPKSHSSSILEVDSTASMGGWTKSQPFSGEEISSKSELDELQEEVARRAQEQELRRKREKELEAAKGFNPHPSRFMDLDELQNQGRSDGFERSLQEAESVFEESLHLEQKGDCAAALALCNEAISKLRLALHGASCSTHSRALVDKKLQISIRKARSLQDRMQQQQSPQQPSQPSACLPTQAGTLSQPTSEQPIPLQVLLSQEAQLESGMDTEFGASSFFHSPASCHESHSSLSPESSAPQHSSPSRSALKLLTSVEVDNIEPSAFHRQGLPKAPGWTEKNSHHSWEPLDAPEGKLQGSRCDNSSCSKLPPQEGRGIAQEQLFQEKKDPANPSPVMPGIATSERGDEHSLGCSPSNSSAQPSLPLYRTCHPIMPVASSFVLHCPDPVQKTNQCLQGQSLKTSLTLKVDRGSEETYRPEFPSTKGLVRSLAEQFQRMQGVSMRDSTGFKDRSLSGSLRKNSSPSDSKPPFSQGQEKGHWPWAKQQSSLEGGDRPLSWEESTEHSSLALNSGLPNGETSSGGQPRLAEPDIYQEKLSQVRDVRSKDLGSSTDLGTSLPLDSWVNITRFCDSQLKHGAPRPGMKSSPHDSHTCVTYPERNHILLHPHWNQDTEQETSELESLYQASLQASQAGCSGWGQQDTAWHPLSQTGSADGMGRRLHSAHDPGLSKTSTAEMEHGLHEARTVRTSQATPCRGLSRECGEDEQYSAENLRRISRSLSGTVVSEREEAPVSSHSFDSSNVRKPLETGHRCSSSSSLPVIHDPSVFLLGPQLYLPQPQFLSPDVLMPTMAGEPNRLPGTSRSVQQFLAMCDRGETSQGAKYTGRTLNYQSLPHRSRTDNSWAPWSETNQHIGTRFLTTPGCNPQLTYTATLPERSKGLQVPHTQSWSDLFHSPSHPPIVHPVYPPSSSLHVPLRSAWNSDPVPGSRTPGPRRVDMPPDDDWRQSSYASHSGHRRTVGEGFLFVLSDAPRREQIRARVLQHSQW
Procedure, shortened: as §1

[7] = molecular target: USP7 (UniProt Q93009)
USP7, sequence (Q93009 whole entry, looked up): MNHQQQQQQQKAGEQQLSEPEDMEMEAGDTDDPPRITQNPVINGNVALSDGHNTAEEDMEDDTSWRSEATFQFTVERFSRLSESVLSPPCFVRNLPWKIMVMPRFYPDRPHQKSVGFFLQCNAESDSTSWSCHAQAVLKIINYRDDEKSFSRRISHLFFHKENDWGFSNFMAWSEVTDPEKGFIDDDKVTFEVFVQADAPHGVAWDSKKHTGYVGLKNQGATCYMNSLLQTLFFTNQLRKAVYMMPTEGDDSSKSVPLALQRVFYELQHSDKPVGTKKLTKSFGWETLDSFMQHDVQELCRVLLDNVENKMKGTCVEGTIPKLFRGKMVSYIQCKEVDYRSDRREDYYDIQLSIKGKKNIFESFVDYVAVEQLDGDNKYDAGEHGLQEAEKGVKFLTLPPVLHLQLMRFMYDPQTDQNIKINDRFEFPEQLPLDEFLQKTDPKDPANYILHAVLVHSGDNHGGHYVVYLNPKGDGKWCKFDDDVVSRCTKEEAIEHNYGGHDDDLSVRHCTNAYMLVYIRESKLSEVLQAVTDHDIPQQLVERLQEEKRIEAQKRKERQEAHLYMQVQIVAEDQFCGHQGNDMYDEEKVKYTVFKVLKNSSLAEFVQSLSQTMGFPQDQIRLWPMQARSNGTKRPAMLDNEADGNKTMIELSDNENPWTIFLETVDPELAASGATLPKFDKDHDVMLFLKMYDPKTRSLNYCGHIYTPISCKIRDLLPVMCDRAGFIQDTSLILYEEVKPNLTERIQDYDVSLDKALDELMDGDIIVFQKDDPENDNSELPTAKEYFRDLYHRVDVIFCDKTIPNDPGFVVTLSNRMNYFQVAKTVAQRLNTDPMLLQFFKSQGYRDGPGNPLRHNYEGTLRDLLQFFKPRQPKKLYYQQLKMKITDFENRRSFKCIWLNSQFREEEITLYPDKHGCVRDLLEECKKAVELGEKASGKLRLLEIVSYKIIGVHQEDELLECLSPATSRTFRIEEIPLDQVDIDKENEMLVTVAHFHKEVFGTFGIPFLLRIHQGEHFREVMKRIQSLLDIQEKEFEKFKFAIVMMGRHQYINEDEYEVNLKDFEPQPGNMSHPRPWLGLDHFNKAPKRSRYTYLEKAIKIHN
Procedure, shortened: as §1

[8] = molecular target: T5, USP8 (UniProt P40818)
T5 sequence (whole entry): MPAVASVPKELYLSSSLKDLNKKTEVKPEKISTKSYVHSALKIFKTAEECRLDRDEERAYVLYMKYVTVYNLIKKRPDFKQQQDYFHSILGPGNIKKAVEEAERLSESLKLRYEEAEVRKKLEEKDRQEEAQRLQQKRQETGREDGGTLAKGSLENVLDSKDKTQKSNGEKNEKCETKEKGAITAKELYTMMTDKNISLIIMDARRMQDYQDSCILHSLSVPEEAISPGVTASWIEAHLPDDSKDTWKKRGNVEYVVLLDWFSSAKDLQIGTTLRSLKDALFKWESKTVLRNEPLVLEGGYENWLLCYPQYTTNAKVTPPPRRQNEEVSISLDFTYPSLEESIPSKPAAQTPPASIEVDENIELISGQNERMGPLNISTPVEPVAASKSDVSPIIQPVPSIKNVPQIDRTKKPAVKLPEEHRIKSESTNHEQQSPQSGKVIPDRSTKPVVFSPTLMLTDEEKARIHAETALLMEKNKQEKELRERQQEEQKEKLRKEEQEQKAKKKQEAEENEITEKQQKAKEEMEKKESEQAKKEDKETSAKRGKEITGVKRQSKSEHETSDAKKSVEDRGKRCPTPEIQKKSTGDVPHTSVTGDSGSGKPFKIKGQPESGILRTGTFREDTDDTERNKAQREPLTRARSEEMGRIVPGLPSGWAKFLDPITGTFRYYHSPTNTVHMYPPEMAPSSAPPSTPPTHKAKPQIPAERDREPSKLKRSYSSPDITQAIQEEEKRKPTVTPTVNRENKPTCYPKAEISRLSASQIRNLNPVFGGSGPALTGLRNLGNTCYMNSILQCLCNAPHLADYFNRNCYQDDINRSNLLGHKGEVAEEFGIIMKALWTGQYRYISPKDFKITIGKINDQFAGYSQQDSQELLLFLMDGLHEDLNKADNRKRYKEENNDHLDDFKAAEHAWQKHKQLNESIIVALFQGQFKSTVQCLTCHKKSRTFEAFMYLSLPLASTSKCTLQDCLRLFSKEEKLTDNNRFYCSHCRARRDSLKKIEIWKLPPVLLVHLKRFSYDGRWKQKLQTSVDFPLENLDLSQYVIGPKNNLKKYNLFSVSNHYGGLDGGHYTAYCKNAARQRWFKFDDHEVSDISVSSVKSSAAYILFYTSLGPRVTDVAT
Procedure, shortened: as §1

Measured: log2 ratio of Biotin-Ahx-Ub-VS probe labelling

Cc1cc(NC(=O)CCl)n(-c2ccccc2)n1
inactive: [1] 0.45 | [2] -0.023 | [3] -0.584 | [4] 0.128 | [5] -0.00592 | [6] -0.0011 | [7] -0.0104 | [8] -0.118
